From PubChem BioAssay (NCI)
This is part of a sample that, as a whole, favours compounds with a hit. Of some 83,000 tested, about 20% had one in any assay.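 A percent growth of 40 corresponds to 60% growth inhibition; 0 means no net growth; -100 means all cells died. Active threshold: below 10.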 A number with no mark means an inactive call. Calls of active or inactive are those of the source.

Tests used:
Test in all cases: NCI-60 one-dose screen, 48 h (100 = growth as untreated, 0 = no growth, -100 = all killed)
Conditions in all cases: 10 µM
NCI-H23 lung = system: NCI-H23 lung
NCI-H226 lung = system: NCI-H226 lung
NCI-H322M lung = system: NCI-H322M lung
HOP-62 NSCLC = system: HOP-62 NSCLC
NCI-H460 lung = system: NCI-H460 lung
NCI-H522 lung = system: NCI-H522 lung
A549/ATCC NSCLC = system: A549/ATCC NSCLC
786-0 renal = system: 786-0 renal
COLO 205 colon = system: COLO 205 colon
HOP-92 NSCLC = system: HOP-92 NSCLC

Row | SMILES | growth (NCI-H23 lung) [%] | growth (NCI-H226 lung) | growth (NCI-H322M lung) | growth (HOP-62 NSCLC) | growth (NCI-H460 lung) | growth (NCI-H522 lung) | growth (A549/ATCC NSCLC) [%] | growth (786-0 renal) | growth (COLO 205 colon) | growth (HOP-92 NSCLC) [%]
1 | CC(=O)c1sc2c(c1OC(=O)c1ccc(Cl)cc1Cl)c(=O)n(-c1ccccc1)c(=S)n2-c1ccccc1 | 23.9 | 3.85% (active) | -37.3% (active) | 9.38% (active) | 25.2% | -35% (active) | 32.1 | -7.98% (active) | 5.77% (active) | –
2 | O=C1C=C(O)C(=O)C=C1O | 94.8 | 114% | 112% | 97.9% | 107% | – | 112 | 107% | 94.1% | –
3 | CC(CC(=O)c1ccccc1)c1ccccc1 (stereo unspecified) | 106 | 98.4% | 90.6% | 119% | 104% | 84.1% | – | 96.8% | 123% | –
4 | CC1(O)CCCCC1O (stereo unspecified) | 103 | 104% | 104% | 95.9% | 109% | 91.8% | – | 102% | 108% | –
5 | COc1cc(-c2ccc(NC(=O)NC3CC3)c(OC)c2)ccc1NC(=O)NC1CC1 | 98.3 | 102% | 110% | 101% | 16.2% | -10.3% (active) | 26.8 | 74% | 103% | –
6 | Cc1ccc(C(=O)N/N=C/c2ccc3c(c2)OCO3)cc1 | 91 | 101% | 98.8% | 97.5% | 96.6% | 80.9% | 97.7 | 99.8% | 113% | –
7 | O=c1[nH]n(-c2ccccc2)c(=O)cc1Cl | 106 | 93.6% | 114% | 108% | 109% | – | 102 | 103% | 104% | –
8 | CCCCN(CCCC)CCCO | 104 | 104% | 136% | 106% | 109% | – | 106 | 109% | 105% | –
9 | O=C(O)C(Cc1ccccc1)C(=O)O | 95.1 | 95.5% | 105% | 118% | 101% | 106% | 103 | 99.4% | 110% | –
10 | C=CC(=O)OCCCCCCCC | 105 | 98.9% | 117% | 98.4% | 102% | – | 99.8 | 104% | 107% | –
11 | N#CCCN(CCCN1CCOCC1)CN1C(=O)c2ccccc2C1=O | 102 | 97.9% | 90.8% | 105% | 111% | 92% | 105 | 111% | 109% | –
12 | CC[N+](C)(CC)CCO | 107 | 92.7% | 104% | 92.6% | 105% | – | 94.1 | 99.5% | 114% | –
13 | CCC/C=C(\C)C(C)(C#N)C(=O)OCC (stereo unspecified) | 116 | 101% | 111% | 99.1% | 108% | – | 95.7 | 110% | 110% | –
14 | CC(=O)Nc1ccc(NC(C)=O)c2c1C(=O)c1ccccc1C2=O | 89.5 | 81.7% | 89.1% | 81.9% | 102% | 89.3% | 96.2 | 91% | 87.6% | –
15 | O=C(NCO)c1ccccc1 | 109 | 101% | 91.6% | 97.8% | 105% | – | 106 | 108% | 106% | –
16 | CC1(C)/C(=C\CO)C2CCC1C2 (stereo unspecified) | 103 | 98.1% | 103% | 96.8% | 115% | 88.8% | – | 101% | 111% | –
17 | CN(C)C(C)(C)CC(C)(C)C | 103 | 99.7% | 116% | 104% | 108% | – | 108 | 100% | 106% | –
18 | NC(CSC(c1ccccc1)(c1ccccc1)c1ccccc1)C(=O)O (stereo unspecified) | 61.3 | 87.6% | 43.9% | 44.5% | 13.6% | – | 25.7 | 49.4% | 23.2% | –

Row | SMILES | growth (NCI-H23 lung) [%] | growth (NCI-H226 lung) | growth (NCI-H322M lung) | growth (HOP-62 NSCLC) | growth (NCI-H460 lung) | growth (NCI-H522 lung) | growth (A549/ATCC NSCLC) [%] | growth (786-0 renal) | growth (COLO 205 colon) | growth (HOP-92 NSCLC) [%]
19 | CCOC(=O)c1coc(C(=O)OCC)c1C(=O)OCC | 100 | 111% | 120% | 119% | 111% | 128% | 108 | 108% | 128% | –
20 | COC(=O)Nc1nc2ccc(C(=O)c3ccc(F)cc3)cc2[nH]1 | 31.8 | 145% | 40.5% | 33.1% | 6% (active) | -52.1% (active) | – | 26.4% | -37.7% (active) | –
21 | N#Cc1ccc(NC(=O)Nc2cccc(C#N)c2)cc1 | 86.3 | 116% | 116% | 112% | 78.8% | 51.9% | 69.1 | 97.5% | 160% | –
22 | O=C1OC[C@H]2[C@H](c3ccc(O)c(O)c3)c3cc(O)c(O)cc3C[C@H]12 | 13.4 | 116% | 130% | 130% | 122% | 19.4% | – | 110% | 108% | –
23 | COCCCNC(=O)c1nnn2c1nc(N)c1cc(Cl)ccc12 | 98.4 | 94.1% | 88.9% | 80.4% | 102% | – | 106 | 96.6% | 77.7% | –
24 | CCC(=O)Oc1ccc(OC)cc1 | 108 | 105% | 95.5% | 98% | 104% | – | 105 | 105% | 110% | –
25 | COc1cc(C(N)=O)cc(OC)c1OC | 101 | 102% | 106% | 99.6% | 111% | 102% | – | 108% | 101% | –
26 | CCNCCCCNCCCCNCCCCNCCCCNCC | 49.5 | 134% | 42.1% | 113% | 76.1% | 87.3% | 54.4 | 150% | 69.1% | –
27 | COC(=O)c1ccc(NC(=O)CCl)cc1 | 85.3 | 118% | 95.7% | 88.5% | 47.5% | – | 79.2 | 93.5% | 103% | –
28 | CCC(C)(C)C1CCC(O)CC1 (stereo unspecified) | 91 | 103% | 103% | 90.5% | 103% | – | 106 | – | – | –
29 | COc1cc(CCN=Cc2ccccc2O)c([N+](=O)[O-])cc1OC | 100 | 104% | 101% | 91.9% | 108% | – | 102 | 92.6% | 110% | –
30 | OCc1cccc2ccccc12 | 101 | 112% | 121% | 104% | 112% | – | 108 | 109% | 114% | –
31 | CCO/C=C1\SC(=S)N(c2cccc(C)c2)C1=O | 108 | 93.4% | 92% | 88.9% | 102% | – | – | 106% | – | –
32 | COc1ccc(C(=O)C(Br)C(Br)C(=O)O)cc1 (stereo unspecified) | 99.1 | 102% | 94.1% | 108% | 104% | – | – | 100% | – | –
33 | COc1cc(/C=C(\C#N)C(=O)c2ccccc2)ccc1OCc1ccccc1 | 91.5 | 92.3% | 91.6% | – | 101% | 97.6% | 104 | 101% | – | 95.7
34 | Sc1ccc(Nc2c3ccccc3nc3ccccc23)cc1 | 73 | 91.2% | 74.6% | 92.4% | – | 40.9% | 61 | 95.5% | – | 76.9
35 | OC1OC(COC(c2ccccc2)(c2ccccc2)c2ccccc2)C(O)C(O)C1O (stereo unspecified) | 98.1 | 90.1% | 92.1% | 107% | 101% | – | – | 102% | 117% | –
36 | CCCCC(CC)COC(C)=O (stereo unspecified) | 100 | 105% | 98% | – | 106% | 105% | 105 | 96% | 100% | 95.6
